# From PubChem BioAssay (NCATS)
# Results filed as inconclusive are left out. Entries that show only a call come without a potency. Active and inactive are the calls of the source. Unless noted, calls follow the shape of the dose curve; as a rule, active = well fitted curve in the direction sought with a large enough effect; inconclusive = small, poorly fitted or top-dose-only effect, or another doubt; inactive = no such curve, though single readings can be large; an effect the other way counts as inactive or inconclusive.
# Experiments:
# [1] = qHTS Assay for Lipid Storage Modulators (AID 1519; calls by dose curve); conditions: Drosophila S3 cells, BODIPY lipid droplet/cell ratio, laser cytometry, cells loaded with oleic acid
# In short: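 Cells seeded at 5,000 per well were treated with compounds over a concentration series and loaded with oleic acid (400 uM, as added). Lipid droplet fluorescence (488 nm excitation, 500-530 nm channel) was read by laser-scanning cytometry and normalized to 20 uM Triacsin C.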
# [2] = biological target: Alpha-galactosidase A (Homo sapiens) (UniProt P06280); assay: Counterscreen for Glucocerebrosidase Inhibitors: qHTS Assay for Human alpha-Galactosidase at pH 4.5 (AID 992); conditions: purified enzyme, fluorogenic substrate; series mostly up to 76.9 µM
# In short: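 Quantitative HTS: compounds tested from 0.7 nM up to 77 uM against 2 nM enzyme with 80 uM 4-MU alpha-D-galactopyranoside. The 20 min room-temperature reaction is stopped with 1M NaOH/1M glycine, pH 10.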
# [3] = biological target: alpha-glucosidase (Oryza sativa, rice) (UniProt Q653V4); assay: Counterscreen for Glucocerebrosidase Inhibitors: qHTS Assay for Rice alpha-Glucosidase at pH 5.0 (AID 997); conditions: rice alpha-glucosidase enzyme activity; series mostly up to 76.9 µM
# In short: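 Rice alpha-glucosidase (4 nM final) with 400 uM 4-methylumbelliferyl-alpha-D-glucopyranoside in citrate buffer pH 5.0, 20 min at room temperature, stopped at pH 10; fluorescence 365/440 nm, compounds 0.7 nM–77 uM, AC50 from Hill fits.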
# [4] = Validation of Assay for Modulators of Lamin A Splicing (AID 1459; active = well fitted curve in the direction sought with a large enough effect in the signal ratio; the % refers to the signal ratio;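 also: cells exposed to compound for two days before reading; ratio rise marks activators and ratio drop marks inhibitors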); conditions: Lamin A splicing dual RFP/GFP fluorescence reporter; series mostly up to 9.22 µM
# In short: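 Dual-reporter HeLa S3 line (lamin A-EGFP minigene, DsRed2) treated with compounds 48 hrs, 0.5% DMSO final. Endpoint: EGFP/DsRed2 total intensity ratio from laser-scanning microplate cytometry.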
# [5] = biological target: DNA repair nuclease/redox regulator APEX1 (Homo sapiens) (UniProt P27695); assay: qHTS Validation Assay for Inhibitors of the Human Apurinic/apyrimidinic Endonuclease 1 (APE1) (AID 1705; also: potency is read from the fitted curve at half-maximal effect;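 as to activity change, negative = inhibition: TAMRA fluorescence gain over two minutes as APE1 cuts a quenched THF abasic duplex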); conditions: purified APE1 endonuclease activity, fluorescence, titration; series mostly up to 57.1 µM
# In short: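 Substrate: 50 nM final fluorophore/quencher THF-abasic duplex. Enzyme preincubated with compounds 15 min, RT. Progress derived from fluorescence difference, third minus first kinetic read.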
# [6] = Counterscreen for APE1 Inhibitors: Fluorescent Dye Displacement Validation Assay (AID 1707); conditions: fluorescent dye displacement from DNA; series mostly up to 57.1 µM; also: potency is read from the fitted curve at half-maximal effect
# In short: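 Compounds are scored by their ability to displace Thiazole Orange (250 nM) from a 50 nM TAMRA-tagged duplex bearing a tetrahydrofuran abasic site. Buffer is 50 mM Tris-HCl pH7.5, 50mM NaCl, 2 mM MgCl2, 0.01% Tween-20.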
# [7] = Cell Viability - LYMP2-024 (AID 988); conditions: LYMP2-024 lymphoblastoid cell viability; series mostly up to 92.2 µM;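 also: potency is read from the fitted curve at half-maximal effect; cells exposed to compound for 24 hr at 37 °C; nearly all actives have a fitted effect of over 60% in size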
# In short: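 Acute toxicity is measured as concentration-dependent loss of intracellular ATP in a human lymphoblastoid line treated 24 hours at 37 C. Luciferase luminescence quantifies ATP; AC50 values come from standard Hill-equation modelling.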
# [8] = Cell Viability - LYMP1-002 - Assay at 40 hr (AID 994); conditions: LYMP1-002 lymphoblastoid cell viability; series mostly up to 92.2 µM; also: potency is read from the fitted curve at half-maximal effect; nearly all actives have a fitted effect of over 60% in size
# In short: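 Viability in the human lymphoblastoid line was measured as intracellular ATP via CellTiter-Glo after 40 hr compound exposure. Tetraoctylammonium bromide served as positive control.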
# [9] = measured here: cell count channel max response
# [10] = measured here: lipid channel max response
# Sequence of Alpha-galactosidase A (Homo sapiens) (P06280 whole entry, looked up): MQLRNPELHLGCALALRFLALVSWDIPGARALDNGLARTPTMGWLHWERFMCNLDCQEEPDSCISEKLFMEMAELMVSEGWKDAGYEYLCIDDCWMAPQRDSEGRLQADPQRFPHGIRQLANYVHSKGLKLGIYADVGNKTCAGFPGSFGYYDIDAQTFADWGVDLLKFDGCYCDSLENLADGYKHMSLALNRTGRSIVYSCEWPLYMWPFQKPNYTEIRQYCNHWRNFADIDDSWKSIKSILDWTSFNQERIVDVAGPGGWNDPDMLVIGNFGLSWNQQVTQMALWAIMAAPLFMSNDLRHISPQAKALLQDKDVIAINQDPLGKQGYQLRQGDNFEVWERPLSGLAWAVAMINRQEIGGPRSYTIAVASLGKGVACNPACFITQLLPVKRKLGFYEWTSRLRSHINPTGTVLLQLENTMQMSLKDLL
# Sequence of DNA repair nuclease/redox regulator APEX1 (Homo sapiens) (P27695 whole entry, looked up): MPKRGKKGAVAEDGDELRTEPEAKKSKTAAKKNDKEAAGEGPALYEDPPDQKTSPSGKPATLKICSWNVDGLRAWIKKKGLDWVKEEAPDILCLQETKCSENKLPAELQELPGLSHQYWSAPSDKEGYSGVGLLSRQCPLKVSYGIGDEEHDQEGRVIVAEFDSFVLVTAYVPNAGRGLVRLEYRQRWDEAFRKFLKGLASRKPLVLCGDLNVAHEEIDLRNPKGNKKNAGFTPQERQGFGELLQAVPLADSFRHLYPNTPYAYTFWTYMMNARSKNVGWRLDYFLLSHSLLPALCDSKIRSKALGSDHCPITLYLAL
smiles,measurement,setting,value
Cc1c(Nc2ncccc2C(=O)O)cccc1C(F)(F)F,"activity change, negative = inhibition",[1]; at 25.7 µM (top of the series),-1.24% (inactive)
same,max response,[1]; [9],-9.98%
same,max response,[1]; [10],-11.1%
O=c1cc(-c2ccccc2)oc2c(O)c(O)ccc12,"activity change, negative = inhibition",[1]; at 57.5 µM (top of the series),-5.17% (inactive)
same,max response,[1]; [9],-10.5%
same,max response,[1]; [10],-5.87%
CC(=O)SCC[N+](C)(C)C,outcome,[2],inactive
same,outcome,[3],inactive
same,outcome,[4],inactive
same,Potency,[5],inactive
same,Potency,[6],inactive
CCCCC/C=C\CC(O)/C=C/c1cccc(CC(O)CCCCO)n1 (stereo not given),outcome,[4],inactive
same,Potency,[6],inactive
CCCCN1CCC(n2c(=O)[nH]c3ccccc32)CC1,outcome,[2],inactive
same,outcome,[3],inactive
same,outcome,[4],inactive
same,Potency,[5],inactive
same,Potency,[6],inactive
CCCCCCOc1ccccc1C(N)=O,"activity change, negative = inhibition",[1]; at 57.5 µM (top of the series),12.4% (inactive)
same,max response,[1]; [9],7.6%
same,max response,[1]; [10],24%
N#C/C(=C\c1ccc(O)c(O)c1)C(=O)NCc1ccccc1,outcome,[2],inactive
same,outcome,[3],inactive
same,outcome,[4],inactive
same,Potency,[5],inactive
same,Potency,[6],inactive
COc1ccc(/C=C/C(=O)Nc2ccccc2C(=O)O)cc1OC,outcome,[2],inactive
same,outcome,[3],inactive
same,outcome,[4],inactive
Nc1nc(Cl)nc2c1ncn2[C@@H]1O[C@H](CO)[C@@H](O)[C@H]1O,"activity change, negative = inhibition",[1]; at 57.5 µM (top of the series),5.13% (inactive)
same,max response,[1]; [9],7.07%
same,max response,[1]; [10],14%
CCCCCCCCCCCCCCCC(=O)NCC(COP(=O)([O-])OCC[N+](C)(C)C)OCC (stereo not given),"activity change, negative = inhibition",[1]; at 57.5 µM (top of the series),-0.558% (inactive)
same,max response,[1]; [9],-22.8%
same,max response,[1]; [10],-25%
CN[C@H](CC(C)C)C(=O)N[C@H]1C(=O)N[C@@H](CC(N)=O)C(=O)N[C@H]2C(=O)N[C@H]3C(=O)N[C@H](C(=O)N[C@H](C(=O)O)c4cc(O)cc(O)c4-c4cc3ccc4O)[C@H](O)c3ccc(c(Cl)c3)Oc3cc2cc(c3O[C@@H]2O[C@H](CO)[C@@H](O)[C@H](O)[C@H]2O[C@H]2C[C@](C)(N)[C@H](O)[C@H](C)O2)Oc2ccc(cc2Cl)[C@H]1O,outcome,[4],inactive
same,Potency,[6],inactive
C[C@@H](NC(=O)/C(C#N)=C/c1ccc(O)c(O)c1)c1ccccc1,outcome,[2],inactive
same,outcome,[3],inactive
same,outcome,[4],inactive
same,Potency,[6],inactive
C[N+](C)(CCCCCC[N+](C)(C)CCCN1C(=O)c2cccc3cccc(c23)C1=O)CCCN1C(=O)c2cccc3cccc(c23)C1=O,outcome,[2],inactive
same,outcome,[3],inactive
same,outcome,[4],inactive
same,Potency,[5],3.55 µM (active)
same,Potency,[6],5.62 µM (active)
Nc1ccc(C(=O)O)c(O)c1,"activity change, negative = inhibition",[1]; at 57.5 µM (top of the series),-7.1% (inactive)
same,max response,[1]; [9],19.5%
same,max response,[1]; [10],14%
N#C/C(=C\c1ccc(O)c(O)c1)C(=O)NCCCc1ccccc1,outcome,[2],inactive
same,outcome,[3],inactive
same,outcome,[4],inactive
same,Potency,[5],inactive
c1cnc2c(c1)ccc1cccnc12,Potency,[7],12.6 µM (active)
same,outcome,[2],inactive
same,Potency,[8],12.6 µM (active)
same,outcome,[3],inactive
same,outcome,[4],inactive
same,Potency,[5],inactive
same,Potency,[6],inactive
NC(=O)C(=O)O,outcome,[2],inactive
same,outcome,[3],inactive
same,outcome,[4],inactive
same,Potency,[5],inactive
same,Potency,[6],inactive
